Shown are actives, neighbours in structure and some others; about 19% of the full set was active somewhere.
TDP1 cell noCPT – qHTS for Inhibitors of human tyrosyl-DNA phosphodiesterase 1 (TDP1): qHTS in cells in absence of CPT | DT40 Tdp1-/- hTDP1 cells, no CPT, ATP luminescence, 48 h | Potency, µM (top dose mostly 46.2 µM), for the others: top-dose activity change, negative = growth inhibition, usual class: inhibitors | 420,000 tested, 15% active; also: potency is read from the fitted curve at half-maximal effect; nearly all actives have a fitted effect of over 55% in size
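Stably hTDP1-transfected Tdp1-null chicken DT40 cells were treated with library compounds minus camptothecin and grown for at least 48 hr at 37 °C, after which cellular ATP was quantified by luminescence.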
HT1080-NT tox – kills 2HG-producing HT-1080-NT fibrosarcoma cells. HT-1080-NT fibrosarcoma viability, CellTiter-Glo ATP luminescence, 48 h. Potency, µM (top dose mostly 46.1 µM), inactives show at the top dose activity, negative = less viability, usual class: cytotoxic. 360,000 tested, 1.6% active. AID 686970;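 also: NT is the 2HG producing partner of a matched IDH1 knockdown line; potency is read from the fitted curve at half-maximal effect; 0% = DMSO-treated cells and -100% = media-only wells without cells; nearly all actives have a fitted effect of over 55% in size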
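Toxicity toward the 2HG-producing NT line was scored as %Activity, normalised to DMSO and no-cell wells, from CellTiter-Glo luminescence after 48 hours' treatment.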
IL-1B inflam inh – blocks inflammasome-driven IL-1 beta release | 360,000 tested, 4.7% active | THP-1 LPS/ATP IL-1B secretion, AlphaLISA, 16 h; active compounds read low | activity change, % at 57.5 µM; in the data active = activity change below about -50%; inconclusive = mostly about -30% to -49%
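THP-1 cells pretreated 1 hr with compounds (up to 57.5 uM final), then stimulated with LPS (250 ng/mL final) plus ATP (1.25 mM final); secreted IL-1B measured by AlphaLISA after 16 hr, decreased signal indicating inhibition.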
HT1080 IDH1KD tx – toxicity to HT-1080 IDH1 knockdown cells (counter line); HT-1080 IDH1 knockdown viability, ATP luminescence, 48 h; Potency, µM (highest dose often 46.1 µM), inactives show at the highest dose activity, negative = toxicity, hits mostly cytotoxic; 360,000 tested, 2% active; AID 686971;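 also: potency is read from the fitted curve at half-maximal effect; 0% = DMSO wells and -100% = cell-free medium wells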
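% activity derives from luminescence (CellTiter-Glo), normalised to DMSO and no-cell wells. HT-1080-IDH1KD cells, 750/well, had 48 h compound exposure at 37 °C.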
DT40 TDP1 CPT – growth inhibition of DT40 Tdp1-/-;hTDP1 cells with camptothecin (screen for TDP1 inhibitors). 420,000 tested, 12% active. AID 686979. chicken DT40 Tdp1-/-;hTDP1 cells + 20 nM CPT, ATP luminescence, 48 h. Potency, µM (highest dose often 46.2 µM), without a hit: top-dose activity change, negative = growth inhibition, most hits filed as inhibitors; also: potency is read from the fitted curve at half-maximal effect; nearly all actives have a fitted effect of over 55% in size
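Chicken DT40 Tdp1-/- cells stably complemented with human TDP1 were seeded at 400 cells/well in medium containing 20 nM camptothecin, exposed to pin-transferred compounds, and grown at 37 °C for at least 48 hr. Viability was read as ATP luminescence.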
* marks the source's active call; other numbers are inactive results; ? = inconclusive; nt = no result shown; [ ] = another dose, or the depositor's remark. Unless noted, calls follow the shape of the dose curve; as a rule, active = well fitted curve in the direction sought with a large enough effect; inconclusive = small, poorly fitted or top-dose-only effect, or another doubt; inactive = no such curve, though single readings can be large; an effect the other way counts as inactive or inconclusive. Unless noted, % is scaled to controls: 0 for no effect and ±100 for the full control effect.

SMILES	TDP1 cell noCPT	HT1080-NT tox	IL-1B inflam inh	HT1080 IDH1KD tx	DT40 TDP1 CPT
Cc1ccsc1-c1cc2nc(NCCOc3ccccc3Cl)n(C)c(=O)c2s1	?	4%	-10	12%	?
CCOC(=O)Nc1ccc2c(CN3C(=O)NC(CC)(CC)C3=O)cc(=O)oc2c1	?	-3%	0	-3%	?
O=[N+]([O-])c1ccc(S(=O)(=O)Nc2ccncc2)cc1	7%	1%	-7	-2%	9%
NS(=O)(=O)c1ccc(CCNC(=O)C(=O)NCC2OCCN2S(=O)(=O)c2ccc(Cl)cc2)cc1 (stereo unspecified)	?	0%	54	1%	23µM*
O=S(=O)(c1cccc(-c2csc(N/N=C/c3ccco3)n2)c1)N1CCOCC1	13µM*	-29%	-72*	?	16µM*
CCc1ccc(N(CC(=O)NC2CCCCC2)C(=O)CCC(=O)Nc2ccccn2)cc1	0%	5%	4	5%	3%
Cc1cccc(Cn2c(SCc3ccc(C(=O)NCc4cccs4)cc3)nc3cccnc32)c1	15µM*	nt	nt	nt	?
CCc1cc2c(=O)n(Cc3ccco3)c(SCC(=O)N(C)C3CCS(=O)(=O)C3)nc2s1 (stereo unspecified)	?	-7%	30	-12%	-24%
Cc1c(Nc2c3ccccc3nc3ccccc23)c(=O)n(-c2ccccc2)n1C	-15%	13%	6	16%	-9%
Cc1ccc(S(=O)(=O)N2CCC(=O)N([C@H](CO)Cc3ccccc3)CC2)cc1	-24%	15%	18	10%	-19%
CN1C=CC(=O)[C@@H](OC(=O)Nc2ccc(Br)cc2)[C@H]1c1ccccc1Br	15µM*	-21%	-7	-19%	?
CCOC(=O)c1sc2nc(CC(=O)OC)nc(NCc3ccc(F)cc3)c2c1C	16µM*	9%	-5	-2%	18µM*
COc1ccccc1N1CCN(CC(=O)Nc2cc(F)ccc2C)CC1	?	-20%	?	-20%	?
CCN(CC)S(=O)(=O)N1CCC(C(=O)NCc2ccc(C)cc2)CC1	-15%	6%[9.24 µM]	-5	2%	-8%
Cc1ccc(-c2c[nH]c(=S)n2-c2ccccc2F)cc1	23µM*	0%	-2	-9%	?
Cc1nnc(NC(=O)c2ccc(S(=O)(=O)N(C)Cc3ccccc3)cc2)o1	23µM*	-24%	26	?	?
COc1ccccc1CN1CCC2(CC1)c1ccccc1[C@@H](NC(=O)c1ccco1)[C@@H]2OC	-24%	nt	nt	nt	-17%[9.04 µM]
Cc1cc(=O)[nH]c(N2CCOCC2)n1	-5%	19%	13	1%	0%
COc1ccccc1C(=O)Oc1ccc2c(c1)O/C(=C\c1ccncc1)C2=O	13µM*	-24%	-1	?	-30%
COc1ccc(C(C)(NC(C)=O)c2nc(-c3ccc(F)cc3OC)cs2)cc1 (stereo unspecified)	13µM*	15%	11	11%	15µM*
O=C(Nc1nc(-c2ccccc2)cs1)c1ccco1	?	6%	-59*	2%	?
COc1ccc(OC)c(C2CC(=O)NC(SC)=C2C#N)c1 (stereo unspecified)	1%	14%	-1	7%	-18%
Cc1cccc(CNc2nc(-c3ccc(C(=O)N(C)C)cc3)nc3ccccc23)c1	2.9µM*	nt	nt	nt	23µM*
FC(F)(F)c1nc2nc(Cl)c(Cl)nc2[nH]1	21µM*	-17%	31	-20%	?
COc1ccc(-c2noc(CCC(=O)N3CCC(c4cc(C)ccc4C)CC3)n2)cc1	-23%	-10%	-3	-1%	1%
SMILES	TDP1 cell noCPT	HT1080-NT tox	IL-1B inflam inh	HT1080 IDH1KD tx	DT40 TDP1 CPT
Cc1ccc(CNC(=O)c2nc(S(=O)(=O)Cc3ccc(C)cc3)ncc2Cl)cc1	3.3µM*	nt	nt	nt	5.8µM*
CCC(C(=O)Nc1nnc2n1CCS2)c1ccccc1 (stereo unspecified)	-14%	nt	nt	nt	-17%
O=C(NCC[C@@H]1CC[C@@H](NC(=O)c2cnccn2)[C@@H](CO)O1)c1ccc2c(c1)OCO2	0%	21%	44	11%	-2%
CC(=O)Nc1nc2ccccc2n1Cc1ccccc1Cl	8.2µM*	18µM*	-56*	?	21µM*
Cc1cccc(-c2nn3c(=O)cc(CN4CCN(C(=O)c5ccccc5Br)CC4)nc3s2)c1	-16%	nt	nt	nt	-14%
Cc1cc(N)nc2nc(C(F)(F)F)nn12	-9%	16%	7	28%	0%
c1ccc(COc2ccc(OCCN3CCCC3)cc2)cc1	?	-8%	-15	0%	?
CC(=O)N1CCN(C(=O)c2ccc(C(=O)c3ccccc3)cc2)CC1	-6%	-4%	-11	-25%	-1%
CCC(CC)NC(=O)Nc1ccc(C)cc1	-2%	2%	13	-3%	-11%
COc1ccc(C(=O)N[C@H](C(=O)NCc2ccco2)C(C)C)cc1	?	12%	10	15%	-18%
O=C(NCc1cccnc1)Nc1ccc(Cl)c(Cl)c1	?	5%	-11	-2%	-28%
O=[N+]([O-])c1ccc(Oc2ccc(S(=O)(=O)Nc3ccccc3)cc2)cc1	10µM*	?	-72*	?	?
COc1ccc(-n2c(COc3cccc4cccnc34)nnc2SCC(=O)O)cc1	-2%	7%	12	0%	-7%
CC(C)c1ccc(OCC(=O)NCc2n[nH]c(=O)c3ccccc23)cc1	?	8%	30	7%	?
COc1ccc2c(c1)c(CC(=O)Nc1cc(C)ccc1C)c(C)n2C(=O)c1ccc(Cl)cc1	16µM*	3%	-6	-15%	?
CCn1cc2nc(SCc3cccc(Cl)c3)n(Cc3ccc(C)cc3)c(=O)c2n1	23µM*	nt	nt	nt	21µM*

Bioassay records (PubChem)
